Assay outcomes (PubChem BioAssay)
DAX1 inh-1: inhibitors of DAX1 repression of SF-1 activated StAR promoter | HEK293T StAR-luciferase reporter, SF-1/DAX-1 repression relief | inhibition, % at 6.8 µM | 370,000 tested, 1.1% active | AID 652010;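 active = inhibition above the mean over all tested compounds plus 3 SD, cut at about 3.6% in these data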;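 also: higher inhibition means more luminescence from relief of DAX-1 repression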
hcDAF12 agonist: activates DAF-12 receptor from parasite H. contortus; activation, % at 6.8 µM; 370,000 tested, 1.4% active; HEK293 hcDAF-12 lit1-tk-luc reporter, luminescence; 0% DMSO, 100% Δ7-dafachronic acid;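 active = activation above the mean of all tested compounds plus 3 SD, cut at about 5.5% in these data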
hgDAF-12 ag: agonists of H. glycines DAF-12 nuclear receptor | HEK293 GAL4-hgDAF12 UAS-luciferase reporter, agonist luminescence; normalized to butyrate control | activation, % at 6.8 µM | AID 687014 | 370,000 tested, 1.8% active;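 active = activation above a cutoff set at the mean of all screened compounds plus 3 SD, cut at about 10% in these data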
ssDAF12 agonist: activators of S. stercoralis DAF-12 nuclear receptor. HEK293 ssDAF-12/GRIP1 lit1-tk-luc reporter, luminescence; % of 3 µM dafachronic acid response. activation, % at 6.8 µM. 370,000 tested, 1% active. AID 652126;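 active = activation above the mean over all tested compounds plus 3 SD, cut at about 0.9% in these data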
GAA850 FXN act: increases GAA850 frataxin promoter reporter activity. HEK293 lucGAA850 FXN promoter luciferase reporter, 24 h; percent of 10 µM SAHA response. activation, % at 6 µM. 360,000 tested, 0.56% active;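 active = activation above the average of all compounds screened plus 3 SD, cutoff fixed separately per campaign, cut at about 7.5% in these data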
DAX1 inh-2: NR0B1 (DAX1) inhibition; 340,000 tested, 0.99% active; inhibition, % at 6.75 µM; HEK293 Gal4-DAX1 luciferase reporter, luminescence;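 active = inhibition above the mean over all tested compounds plus 3 SD, cut at about 4.2% in these data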;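 also: inhibition shows as a rise in luminescence from relieved DAX1 repression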
Target sequence (P51843 207-470 limits assumed): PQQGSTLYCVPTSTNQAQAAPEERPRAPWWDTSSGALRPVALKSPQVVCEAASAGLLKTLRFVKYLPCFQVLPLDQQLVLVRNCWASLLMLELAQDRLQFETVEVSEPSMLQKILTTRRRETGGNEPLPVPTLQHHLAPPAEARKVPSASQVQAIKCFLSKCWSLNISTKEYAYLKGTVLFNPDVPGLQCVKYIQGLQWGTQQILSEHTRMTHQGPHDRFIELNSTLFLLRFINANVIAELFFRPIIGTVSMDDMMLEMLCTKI
A number is an active result; n = inactive; x = no result shown. Hits are enriched below; roughly 4.5% of the tested compounds scored in any of these assays.

SMILES	DAX1 inh-1	hcDAF12 agonist	hgDAF-12 ag	ssDAF12 agonist	GAA850 FXN act	DAX1 inh-2
CN(c1ccc(OCC(=O)OCC(=O)NC2CCCC2)cc1)S(=O)(=O)c1ccc2ccccc2c1	n	n	n	1.2	n	n
CC(CC(=O)c1cccs1)CC(=O)c1cccs1	n	n	n	n	n	n
CCCNC(=O)C(Cc1ccccc1)NS(=O)(=O)c1cccc2nsnc12 (stereo unspecified)	n	n	n	n	n	n
COc1ccc(/C=C/C(=O)O)cc1S(=O)(=O)NCc1ccccc1	n	n	n	n	n	n
CCOC(=O)C1(C(=O)OCC)COC(=O)C1CN1Cc2cc3ccccc3nc2C1 (stereo unspecified)	n	n	n	1.0	n	n
O=C(NCC(=O)N1CCN(C(=O)c2ccco2)CC1)c1ccccc1	n	n	n	1.0	n	n
CCN(CC)CCn1c2c(c(SCC(=O)Nc3nc4ccccc4s3)nc1=O)CCC2	n	5.8	n	n	n	n
Nc1cccc(-c2nc3ccc(N)cc3s2)c1	n	n	n	n	n	n
CCN(C(=O)CSc1nncn1-c1ccccc1)C1CCS(=O)(=O)C1 (stereo unspecified)	n	n	n	n	n	n
COc1ccccc1CC(=O)Nc1cc(C)ccn1	n	n	n	1.3	n	n
COc1ccc(N2C(=O)C3C(c4ccc(OC)cc4O)NC(Cc4ccccc4)(C(=O)O)C3C2=O)cc1 (stereo unspecified)	n	n	n	n	n	7.6
CC(=O)c1ccc(OCCn2c(SCC(=O)O)nc3ccccc32)cc1	n	6.4	n	n	n	n
COc1cc(/C=C2/CCCC(C(=O)C(F)(F)F)=C2O)ccc1O	n	n	n	n	n	n
O=C(O)Cc1sc(-c2ccc(Cl)cc2)nc1-c1ccccc1	n	n	n	n	n	n
CCc1nnc(NC(=S)Nc2ccccc2)s1	n	n	12	n	n	n
C/C(=N\NC(=O)c1ccccc1C)c1ccc(NC(=O)c2cccs2)cc1	n	n	12	n	n	n
CCC(c1nnnn1-c1ccc2c(c1)OCCO2)N1CCN(Cc2c(F)cccc2Cl)CC1 (stereo unspecified)	n	n	n	n	x	x
O=P(Cc1ccncc1)(c1ccccc1)c1ccccc1	n	n	n	n	n	5.9
C1CCc2nc3c(nc2C1)CCCC3	n	n	n	n	n	5.0
CC(c1nnc(SCC(=O)N(C)C2CCS(=O)(=O)C2)n1-c1ccccc1)N(C)C (stereo unspecified)	3.7	n	n	n	n	n
COc1cc2c(c(OC)c1OC)-c1ccc(NCc3ccccc3)c(=O)cc1C(NC(C)=O)CC2 (stereo unspecified)	4.0	n	n	n	n	n
CSc1ccc(C(=O)N2CCc3ccc(NC(=O)c4ccccn4)cc3C2)cc1	n	n	n	n	n	n
Cc1c(NC(=O)C2CCCN(S(=O)(=O)c3ccc(C(C)(C)C)cc3)C2)c(=O)n(-c2ccccc2)n1C (stereo unspecified)	n	n	n	n	x	x
Cc1cc(-c2nc3ncccc3o2)ccc1N	n	n	n	n	n	n
COc1ccc(C2=CCN(C)C(=O)N2c2ccc([N+](=O)[O-])cc2)cc1	n	n	n	n	x	x
SMILES	DAX1 inh-1	hcDAF12 agonist	hgDAF-12 ag	ssDAF12 agonist	GAA850 FXN act	DAX1 inh-2
COc1ccccc1C1CC(=O)Oc2cc(O)ccc21 (stereo unspecified)	4.0	n	n	n	n	n
CCCc1cc(C(=O)NC2CCCC2)no1	n	n	n	n	n	n
O=C(CCC(=O)c1cccs1)Nc1nnc(C2CC2)s1	n	n	n	n	n	n
O=C(CSc1nc(-c2ccco2)cc(C(F)(F)F)n1)NCCN1CCOCC1	n	n	n	n	n	6.0
COC(=O)[C@]12C[C@H](CC(=O)N3CCCCC3)C(=O)N(Cc3ccc(Cl)cc3Cl)C1=C[C@H](C1CCCC1)O[C@@H]2C	n	n	n	n	x	x
Cc1nc(NC(=O)CSc2nnnn2C)sc1C	n	n	n	n	n	n
CCn1c(=O)c(C(=O)Nc2ccccc2F)c(O)c2ccccc21	n	6.2	n	n	n	n
O=C(Nc1cccnc1Cl)c1cccnc1Cl	n	n	n	n	n	n
COc1cc(NC(=O)c2sc3ncn(CC(=O)N4CCCCC4C)c(=O)c3c2C)cc(OC)c1OC (stereo unspecified)	n	n	n	n	n	n
Cc1ccc2c(=O)n3c(nc2c1)C(Cc1ccccc1)NC(=O)c1cc2ccccc2cc1-3 (stereo unspecified)	n	n	n	1.2	n	n
CC1NC(=O)c2cc3ccccc3cc2-n2c1nc1cc(F)ccc1c2=O (stereo unspecified)	n	n	n	1.8	n	n
O=C(c1ccc(Cl)cc1)N1CCC(C(=O)N2CCN(c3ncccn3)CC2)CC1	n	n	n	n	n	n
c1ccc(C2CSc3ccccc3N2)cc1 (stereo unspecified)	n	5.6	n	n	n	n
O=C(CSc1nnc(-c2ccco2)n1Cc1ccco1)c1ccc([N+](=O)[O-])cc1	n	n	n	n	x	x
O=C(Nc1cccc(S(=O)(=O)N2CCOCC2)c1)c1cnn2c(C(F)F)cc(-c3ccccc3)nc12	n	n	n	n	n	5.0
O=C1C2C3C=CC(C4CC34)C2C(=O)N1/N=C/c1c[nH]c2ccccc12 (stereo unspecified)	n	6.0	10.5	2.2	n	n
N#Cc1ccc(/C=C2\CC3(OC(=O)c4cccc(F)c4)CCCN2C3)cc1 (stereo unspecified)	n	n	n	n	x	x
c1ccc(-c2noc(-c3ccncc3)n2)nc1	3.8	n	n	n	n	n
COc1ccc(NC(=O)c2c(Cl)nc3ccccn23)cc1	n	n	n	n	n	n
Cc1ccc2nc(-c3ccc(-c4ccccn4)s3)cn2c1	n	n	12	n	n	n
O=C(CSc1nc2ccccc2c(=O)n1-c1ccccc1)N1CCc2ccccc2C1	n	n	n	1.0	n	n
Cc1occc1C(=O)OCC(=O)Nc1ccc(F)cc1	n	n	11	n	n	n
CCc1c(C)sc(NC(=S)N2CCN(CC)CC2)c1C(=O)OC	n	n	n	n	n	5.2
C#CCSc1nnc(-c2ccc(C)cc2)o1	n	n	11.1	n	n	n
Cc1cc(-c2nnc(CCC(=O)N3CCN(Cc4cccc(F)c4)CC3)o2)c(C)o1	n	n	n	n	n	6.3
O=C1NC(=Nc2ccccc2)S/C1=C\c1cccs1	n	n	n	1.4	n	n
O=C(Oc1cccc2ccccc12)c1ccccc1	n	n	n	n	n	7.1
Cc1ccc(N(CC(=O)Nc2ccc(-c3nc4ccc(C)cc4s3)cc2)S(C)(=O)=O)cc1	4.4	n	11.8	0.9	n	n
O=C(NC1CCCC1)C(C1CC1)n1c(C2CC2)nc2ccccc21 (stereo unspecified)	n	n	n	1.6	x	x
